The values that follow come from PubChem BioAssay (NCI).

Molecules are shown by their SMILES. Values joined by “and” are separate entries in the source; they are usually repeats but may differ in a detail not shown here. Identical values can stand only once. Compounds without any hit were thinned out: in the full panel of roughly 79,000, 15% have a hit. Values without a mark were called inactive. Active and inactive are the calls of the source. No stated cut-off is given here; in the data, active means growth inhibition above about 70%; inactive means the rest.

Assay [1] can be described thus: NCI Yeast Anticancer Drug Screen. Data for the rad50 strain (AID 155).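 Further: 0% = growth of vehicle-only cultures of the same strain.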 Conditions: S. cerevisiae rad50 strain growth inhibition; at 50.0 µM; stronger effect = higher value. The gist of the method:
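Compounds were tested on a yeast strain with an engineered DNA damage repair alteration; the reported value is growth inhibition normalised to vehicle treatment.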

A short description of assay [2]: NCI Yeast Anticancer Drug Screen. Data for the mec2-1 strain (AID 157). Conditions: S. cerevisiae mec2-1 strain, at 50.0 µM, stronger effect = higher value. In outline: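 Each compound was tested on mec2-1 yeast, a strain altered in DNA damage repair or cell cycle control. Growth inhibition is reported relative to vehicle.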
Assay [3] is described as follows: NCI Yeast Anticancer Drug Screen. Data for the sgs1 mgt1 strain (AID 161).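 Further: 0% = growth of cultures given vehicle only.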 Conditions: S. cerevisiae sgs1 mgt1 strain, at 50.0 µM, stronger effect = higher value. In outline:
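Mutant yeast exposed to compound; growth scored against vehicle-only wells.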

Assay [4] in a line: NCI Yeast Anticancer Drug Screen. Data for the cln2 rad14 strain (AID 165).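 Further: 0% = growth equal to vehicle treated cultures.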 The following applies: S. cerevisiae cln2 rad14 strain, at 50.0 µM, stronger effect = higher value. The gist of the method: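 Test compounds were added to cln2 rad14 yeast cultures; inhibition of growth was then determined by comparison with vehicle treatment.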
Assay [5] in a line: NCI Yeast Anticancer Drug Screen. Data for the bub3 strain (AID 167). Conditions: S. cerevisiae bub3 mutant strain, at 50.0 µM, stronger effect = higher value. In outline:
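Growth of a checkpoint-deficient yeast mutant is measured after compound exposure. Values represent inhibition relative to vehicle.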

Assay [6] is described as follows: NCI Yeast Anticancer Drug Screen. Data for the mlh1 rad18 strain (AID 175). The following applies: S. cerevisiae mlh1 rad18 strain growth inhibition; at 50.0 µM; stronger effect = higher value. The gist of the method: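 Inhibition values reflect reduced growth of mutant yeast versus vehicle-treated controls following compound exposure; the mutations affect DNA damage repair.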

On to `c1ccc(N2CCNCC2)cc1` (tested in a mixture with another compound), for which the growth inhibition was -18.1% and 5.8% in assay [1]; 6.7% and -16.3% in assay [2]; -26.1% and -5.8% in assay [3]; -4% and -48.5% in assay [4]; 10.2% and 10.3% in assay [5]; -27.7% and -4.65% in assay [6].
Consider `c1cc[c]([Sn]2([c]3ccccc3)[O]CCNCC[O]2)cc1`, for which the growth inhibition was -13.1% in assay [1]; -14.4% in assay [2]; 10.4% in assay [3]; -14.9% in assay [4]; -48.7% in assay [5]; -74.4% in assay [6].
Turning to `CCOC(CBr)OCC`, the growth inhibition in assay [1] is 14.4%; in assay [2], -4.75%; in assay [3], 0.45%; in assay [4], -25.7%; in assay [5], 7.55%; in assay [6], 20.8%.
`COc1ccc2[nH]cc(CN(C)C)c2c1`: the growth inhibition in assay [1] is 21.4%; in assay [2] it was -7.6%; in assay [3], -10.2%; in assay [4], 5.3%; in assay [5], -6.35%; in assay [6] it was 18.6%.
As for `O=P(O)(OCCc1ccccc1)Oc1ccccc1O`, the growth inhibition is -6.05% in assay [1]; -4.55% in assay [2]; -20.7% in assay [3]; -1.15% in assay [4]; -10.7% in assay [5]; 13.6% in assay [6].
With `CC[P+](C#Cc1ccccc1)(c1ccccc1)c1ccccc1`, the growth inhibition in assay [1] is 85.8% (active); in assay [2], 88.9% (active); in assay [3], 89% (active); in assay [4], 87.2% (active); in assay [5], 87.4% (active); in assay [6], 87.5% (active).
For the compound `O=NNc1ccc(Br)cn1`, the growth inhibition in assay [1] is -2.7%; in assay [2], -6.25%; in assay [3] it was 5.7%; in assay [4], -0.85%; in assay [5], -0.35%; in assay [6], 4.2%.
With `O=[N+]([O-])c1ccc(SCl)c([N+](=O)[O-])c1`, the growth inhibition was 31.9% in assay [1]; 11.1% in assay [2]; 18.8% in assay [3]; 14.6% in assay [4]; 31.9% in assay [5]; 17.9% in assay [6].
With `O=C(O)CCC(=O)O`, the growth inhibition in assay [1] is -8.1% and 5.7%; in assay [2] it was -16.6% and -2.05%; in assay [3] it was -22.3% and -6.35%; in assay [4], -41.9% and 13.8%; in assay [5] it was -28% and -2.05%; in assay [6] it was -13.1% and 11.2%.
For `CCC(Cl)COP(=O)(OCC(Cl)CC)O/C(C)=C(\C)OP(=S)(OCC(Cl)CC)OCC(Cl)CC` (configuration not stated), the growth inhibition was 86.5% (active) in assay [1]; 93.2% (active) in assay [2]; 93.8% (active) in assay [3]; 99.2% (active) in assay [4]; 98.8% (active) in assay [5]; 96.8% (active) in assay [6].
Turning to `COc1ccc(C(=O)Cc2c(C(=O)c3ccccc3)c3ccccc3n2C(=O)c2ccccc2)cc1`, the growth inhibition is -2.45% in assay [1]; -18.5% in assay [2]; -9.5% in assay [3]; -57.6% in assay [4]; -23.4% in assay [5]; 5.75% in assay [6].
As for `[CH3][Sn]1([CH3])[O]C(=O)c2ccccc2C(=O)[O]1`, the growth inhibition was 6.8% in assay [1]; 15.7% in assay [2]; 23.6% in assay [3]; -13.4% in assay [4]; -13.4% in assay [5]; -13.8% in assay [6].
Consider `ClCc1ccc2ccccc2n1`, for which the growth inhibition in assay [1] is 19.1% and 11.7%; in assay [2], -8.8% and -0.5%; in assay [3] it was -3.8% and 8.5%; in assay [4] it was 7.55% and 3.35%; in assay [5], -17.6% and -7.65%; in assay [6] it was 9.75% and 4.55%.
With `c1ccc(C2(N3CCC4(CC3)OCCO4)CCCCC2)cc1`, the growth inhibition is 13% in assay [1]; -2.9% in assay [2]; 9.2% in assay [3]; -17.6% in assay [4]; 1.35% in assay [5]; 6.35% in assay [6].
On to `CCC(C)Sc1ccccc1OC(=O)NC` (configuration not stated), for which the growth inhibition in assay [1] was -10.4%; in assay [2], 7.05%; in assay [3], 0.5%; in assay [4] it was -16.6%; in assay [5], 9.85%; in assay [6], 24.1%.
Consider `CC(=O)CC(C)=O.CC(=O)CC(C)=O.CC(=O)CC(C)=O.[Mn]`, for which the growth inhibition is 11.2% and 10.1% in assay [1]; -1.45% and -5% in assay [2]; 8% and 1.6% in assay [3]; 10.8% and -53% in assay [4]; -3.1% and 3.2% in assay [5]; 8.05% and 18.4% in assay [6].
`CC(=O)C(=O)c1ccccc1`: the growth inhibition in assay [1] is -14.6%; in assay [2] it was 6.5%; in assay [3] it was -0.45%; in assay [4] it was -25.8%; in assay [5], -19.7%; in assay [6] it was -21.5%.
On to `O=C1NC(=O)C(=O)C(=O)N1`, for which the growth inhibition is -16.2% in assay [1]; 8.15% in assay [2]; -1.75% in assay [3]; -32.2% in assay [4]; 1% in assay [5]; 0.5% in assay [6].
Consider `CC(=O)[O][Pb]([CH3])([CH3])[CH3]`, for which the growth inhibition is -28% in assay [1]; -35.9% in assay [2]; -12.4% in assay [3]; 6.7% in assay [4]; -55.5% in assay [5]; -20.8% in assay [6].
On to `COc1cc(=O)oc(/C=C/C=C/C=C/C(C)=C\C2(C)OC(C)C(C)(O)C2O)c1C` (configuration not stated), for which the growth inhibition was 6.3% in assay [1]; -8.35% in assay [2]; 3.35% in assay [3]; -9.4% in assay [4]; -20.4% in assay [5]; -0.95% in assay [6].
Consider `O=C1C2CCN(CC2)C1(CO)CO`, for which the growth inhibition in assay [1] was -4.4%; in assay [2], -4.25%; in assay [3], -26.6%; in assay [4], -58.1%; in assay [5], -30.4%; in assay [6] it was -20.2%.
Take `CCCCC1(C(C)C)C(=O)NC(=O)N(C)C1=O` (configuration not stated): the growth inhibition in assay [1] was -5.55%; in assay [2], 8.9%; in assay [3], 5.15%; in assay [4], -12.7%; in assay [5], 5.75%; in assay [6], 5.3%.
For the compound `COc1ccccc1N=Nc1cccc[c]1[Hg][Cl]`, the growth inhibition in assay [1] was 98.2% (active); in assay [2] it was 99% (active); in assay [3], 98.7% (active); in assay [4], 98.7% (active); in assay [5], 98% (active); in assay [6], 98.3% (active).
Turning to `O=C(COc1ccc(Cl)c(Cl)c1)Nc1cccc(S(=O)(=O)F)c1`, the growth inhibition was 29.4% in assay [1]; 10.4% in assay [2]; -2.45% in assay [3]; -10.8% in assay [4]; 13.1% in assay [5]; 19.4% in assay [6].
Turning to `O=C1CCCC2C3CC(CN12)C1CCCCN1C3` (configuration not stated), the growth inhibition in assay [1] was 9.85% and 15.7%; in assay [2], -18.3% and -13.9%; in assay [3], -3.4% and 6.75%; in assay [4], 9.05% and 21.3%; in assay [5] it was -11.8% and 26.9%; in assay [6] it was -29.3% and 32.3%.
On to `CC(C)CCON=C(N)N`, for which the growth inhibition in assay [1] was -23.8%; in assay [2], -2.25%; in assay [3] it was -13.7%; in assay [4], -40%; in assay [5], -5.6%; in assay [6] it was 2.55%.
As for `CC([NH-])C[NH-].[Na+].[O]=[Co][O-]` (configuration not stated), the growth inhibition in assay [1] is 8.4%; in assay [2], 11.9%; in assay [3], 24.5%; in assay [4] it was -21.6%; in assay [5], -0.25%; in assay [6] it was 10.3%.
For `O=[As](O)(O)c1ccc2nc3cc([As](=O)(O)O)ccc3nc2c1`, the growth inhibition in assay [1] is -11.1%; in assay [2], -3%; in assay [3], -20.4%; in assay [4], 3.8%; in assay [5], 2.35%; in assay [6], -30.9%.
Regarding `O=c1[nH]c(=S)[nH]c(O)c1/C=C1\C=CC=N1`, the growth inhibition is -22.9% in assay [1]; -3.95% in assay [2]; -3.45% in assay [3]; 1.85% in assay [4]; 3.3% in assay [5]; -14.1% in assay [6].
`CCCCCCNCCc1cnc[nH]1`: the growth inhibition in assay [1] was 12.8%; in assay [2], 3.1%; in assay [3] it was 15%; in assay [4] it was 17.5%; in assay [5] it was 2.75%; in assay [6] it was -68.7%.
On to `CC(C)(C)c1cc(C#N)cc(Br)c1OP(=O)(Oc1c(Br)cc(C#N)cc1C(C)(C)C)c1ccccc1`, for which the growth inhibition in assay [1] is -9.6%; in assay [2], -7.5%; in assay [3], -28.8%; in assay [4], -3%; in assay [5], -24%; in assay [6], -17.6%.
On to `CCOP(=O)(OCC)C(C)(C)OC(=O)NC(F)(F)F`, for which the growth inhibition in assay [1] was -18.7%; in assay [2], -15.2%; in assay [3], -2.25%; in assay [4] it was 5.25%; in assay [5] it was -10.1%; in assay [6], 3%.
In the case of `CN1CCN(C(=O)Cc2c[nH]c3ccccc23)CC1`, the growth inhibition is -1.25% in assay [1]; 11.8% in assay [2]; 2.9% in assay [3]; -20.3% in assay [4]; 9.35% in assay [5]; 15.7% in assay [6].
In the case of `ClCCN(CCCl)Cc1c2ccccc2cc2c1ccc1ccccc12`, the growth inhibition in assay [1] is 48.5%; in assay [2], 9.2%; in assay [3] it was 46.8%; in assay [4], -38.3%; in assay [5], -2.5%; in assay [6], 65.5%.
For the compound `CCOP(=O)(OCC)C(F)(F)CC1CCCCC1`, the growth inhibition was -17.1% in assay [1]; -25.6% in assay [2]; -19.4% in assay [3]; -59% in assay [4]; 26.2% in assay [5]; -9.85% in assay [6].
Consider `Clc1ccc(N=P(c2ccccc2)(c2ccccc2)c2ccccc2)cc1.[Cl][Co][Cl]`, for which the growth inhibition is 49% in assay [1]; 11.1% in assay [2]; 44.5% in assay [3]; 18.1% in assay [4]; 22.1% in assay [5]; 14.6% in assay [6].
Regarding `[Co].[NH2-].[NH2-].[NH2-].[NH2-].[NH2-].[NH2-]`, the growth inhibition in assay [1] is -5% and 8.1%; in assay [2], -15.3% and 9.05%; in assay [3] it was -5.4% and 6.25%; in assay [4], -19.8% and 10.1%; in assay [5], 2.3% and 23.4%; in assay [6], -2.9% and -5.85%.
